Screening data (PubChem)
Pf growth 96h – P. falciparum growth inhibition at 96 hours; P. falciparum luciferase reporter growth, 96 h; Potency, µM (doses to about 28.7 µM), for inactives: top-dose activity change, negative = inhibition, hits mostly inhibitors; hit rate 6.9% among 320,000; also: potency is read from the fitted curve at half-maximal effect
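Infected RBCs, 2% Hct / 0.05% parasitemia final; luciferase-reporter P. falciparum; cpd 96 h, 37 C, 5% CO2; luciferase detection reagent; luminescence.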
Pf growth 48h – inhibits P. falciparum growth in the first generation, 48 h; hit rate 5.9% among 310,000; P. falciparum luciferase growth in erythrocytes, 48 h; AID 504832; Potency, µM (doses to about 28.7 µM), without a hit: at the top dose activity change, negative = inhibition, hits mostly inhibitors; also: potency is read from the fitted curve at half-maximal effect
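Erythrocytes infected with P. falciparum carrying an integrated firefly luciferase reporter (2% hematocrit, 0.1% parasitemia final) were exposed to compounds in RPMI 1640 with 0.5% Albumax at 37 C, 5% CO2. Growth inhibition was scored as reduced luminescence.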
HCMV inh – inhibitors of human cytomegalovirus; HFF cells, HCMV-luciferase reporter, 72 h; hits give low values; activity change, negative = inhibition, % at 57.5 µM; hit rate 4.5% among 410,000; AID 1259415; in the data active = activity change below about -60%; inconclusive = no clear call, values can overlap the other calls; inactive = above about -39%
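Compounds were evaluated in HFFs infected with an HCMV luciferase reporter virus (MOI 1 PFU/cell). Luciferase in lysates collected 72 h post infection served as the replication measure.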
HCV inhibitor – HCV inhibition; Huh7.5.1 HCVcc-Cre infection, luciferase reporter, 44 h; hit rate 3.4% among 340,000; AID 651820; Potency, µM (doses to about 41.8 µM), for inactives: at the highest dose activity change, negative = inhibition, usual class: inhibitors; also: potency is read from the fitted curve at half-maximal effect
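Cells (1,000/well) were plated 4 h before compound, then infected with HCVcc-Cre virus (~0.5 moi). After 44 h further culture, infection was read as luciferase luminescence following a 15 min substrate incubation at room temperature.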
* marks the source's active call; other numbers are inactive results; ? = inconclusive; . = no result shown; + = active, no number; [ ] = remark or other dose. Hits are enriched below; roughly 13% of the tested compounds scored in any of these assays. Unless noted, calls follow the shape of the dose curve; as a rule, active = well fitted inhibition curve with a large enough effect; inconclusive = small, poorly fitted or top-dose-only effect, or another doubt; inactive = no such curve, though single readings can be large or run the other way. % is scaled to controls: 0 for no effect and ±100 for the full control effect.

SMILES | Pf growth 96h | Pf growth 48h | HCMV inh | HCV inhibitor
C#CCN(C[C@@H]1[C@@H](OC(=O)NCc2ccccc2F)[C@@H](OC(=O)NCc2ccccc2F)Cn2c(=O)ccc(=O)n21)S(=O)(=O)c1ccc(C)cc1 | . | . | -99.5* | .
O=S1(=O)CC(N2CCN(CCO)CC2)CN1Cc1cn(Cc2ccc(C(F)(F)F)cc2)nn1 (stereo unspecified) | . | . | -17.5 | .
Cc1ccc(NS(=O)(=O)c2ccc(Cl)c(C(=O)Nc3ccccc3-c3nc4ccccc4[nH]3)c2)cc1C | 11.7µM* | 10.4µM* | -84.7* | 3.55µM*
CC(C)Cn1c(C(C)C)nc([N+](=O)[O-])c1S(=O)(=O)c1ccc(F)cc1 | ? | 10.4µM* | -72.1* | ?
CCCCCCCC(=O)C(C)C(=O)N(C)[C@H](Cc1ccc(OC)cc1)C(=O)N(C)[C@H](C(N)=O)C(C)C (stereo partly specified) | . | . | 15.2 | 0.562µM*
O=C(COC(=O)c1cccc(Br)c1)NCCc1ccccc1 | 13.2% | 1.6% | -8.5 | 20.1%
CCOc1ccc2nc(N/C(N)=N/C(=S)Nc3ccc(OC)cc3)nc(C)c2c1 | ? | 4.15µM* | -8.1 | ?
Cc1[nH]c2ccccc2c1C(=O)COC(=O)c1cccc(S(=O)(=O)N2CCCCC2)c1 | ? | ? | -77.9* | ?
O=C(Nc1ncccn1)c1cc(-c2cccc(Br)c2)nc2ccccc12 | 1.65µM* | ? | ? | ?
CC(C)OCCCN(Cc1ccco1)C(=O)c1cc2c(s1)-c1ccccc1OC2 | . | . | -28.4 | .
Cc1ccc(Cl)cc1N1CCN(C(=O)C2CCN(S(=O)(=O)c3ccc4c(c3)oc(=O)n4C)CC2)CC1 | . | . | + | .
Cc1ccc(NC(=O)C2CCCN(S(=O)(=O)c3ccc4[nH]c(=O)ccc4c3)C2)cc1C (stereo unspecified) | ? | -1.8% | 17.1 | -18.3%
COc1ccc2sc(-c3ccccc3OC)c(-c3ccc(SC)cc3)c2c1 | . | . | -9.4 | .
CCCN1C(=O)CN(C2CCCCCC2)C(=O)C1c1ccc(OCC)c(OC)c1 (stereo unspecified) | . | . | -1.5 | .
C=CCCC1CN(Cc2ccc(OC)cc2)S(=O)(=O)c2c(Oc3ccc(C)cc3)cccc2O1 (stereo unspecified) | . | . | -17.2 | .
COC(=O)c1c(NC(=O)c2ccco2)sc2c1CC(C)(C)NC2(C)C | 16.5µM* | -1.0% | 30.3 | -19.8%
CCC(=O)N1CCN(c2ccc(Cl)cc2NC(=O)c2ccc3c(c2)OCCO3)CC1 | 22.6% | ? | -61.2* | -10.0%
CCC(NC(=O)c1ccncc1)c1ccccc1 (stereo unspecified) | 14.7µM* | 1.5% | 2.1 | 0.3%
Cc1cc(NC(=O)C2CCCN(S(=O)(=O)c3cnc[nH]3)C2)ccc1Br (stereo unspecified) | 4.15µM* | . | -3.3 | -10.7%
CN(CC(=O)NCCN1CCN(c2ccccc2)CC1)S(=O)(=O)c1ccc2c(c1)CCC(=O)N2 | 4.65µM* | . | -22.0 | -5.5%
CC1(C)Cc2c(sc3c2c(=N)n(Cc2ccco2)c(=O)n3CC(=O)Nc2ccc(Cl)cc2)CO1 | ? | ? | -23.6 | ?
O=C(c1cccs1)N1CCC(Cc2ccccc2)CC1 | -23.1% | 8.28µM* | 9.3 | 8.9%
Cc1ccccc1CNC(=O)C(=O)NCC(c1ccc2c(c1)OCO2)N1CCOCC1 (stereo unspecified) | . | . | -3.6 | .
Cc1cc2ccccc2n1CCNC(=O)c1ccccc1 | 11.4% | 28.8% | ? | 15.7%
COc1cccc(NC(=O)Cn2c(=O)n(-c3cccc(OC)c3)c(=O)c3c4c(sc32)CCCC4)c1 | . | . | 2.7 | .
SMILES | Pf growth 96h | Pf growth 48h | HCMV inh | HCV inhibitor
CCN(C(=O)c1cc2c(=O)oc3ccccc3c2s1)c1ccccc1F | . | . | -2.0 | .
CC(=O)Nc1ccc(OCC(O)CN2CCN(c3ccc(Cl)cc3)CC2)cc1 (stereo unspecified) | ? | ? | -17.0 | 8.6%
CCN1CCN(c2cc(C)c3cc(NC(=O)c4cccs4)ccc3n2)CC1 | ? | 2.08µM* | 14.6 | ?
Cc1ccc(-c2noc(-c3cccnc3N(C)Cc3ccc(Cl)cc3)n2)cc1 | . | . | 32.2 | .
c1cc2c3c(cccc3c1)C(N1CCCCC1)=N2 | 11.7µM* | ? | . | -17.9%
CCC(C)(C)n1nnnc1C(c1ccc2ncccc2c1)N1CCN(c2nc3ccccc3s2)CC1 (stereo unspecified) | -9.5% | 5.22µM* | ? | ?
O=S(=O)(Nc1cccc(-c2ccc(N3CCCCCC3)nn2)c1)c1ccccc1Cl | ? | 25.8% | -75.7* | 11.2µM*
CC(=O)NC(=S)Nc1cccc2c(C)cc(C)nc12 | 9.8% | 3.7% | -34.0 | 1.4%
O=C(CNC(=O)c1ccc(Br)o1)Nc1ccc(N2CCCCCC2)cc1 | 10.4µM* | 39.1% | -11.9 | 19.0%
O=C(Nc1cccnc1)c1cc(-c2cccc(Br)c2)nc2ccccc12 | 1.0% | 3.7µM* | 4.0 | -22.6%
CC(C)c1nn2c(=O)cc(COC(=O)c3ccccc3NC(=O)COc3ccccc3)nc2s1 | . | . | -12.7 | .
CCN(CC)CCNC(=O)c1ccc2nc(CCc3ccccc3)oc2c1 | . | . | 11.1 | .
COc1ccc(C(=O)c2oc3ccccc3c2NC(=O)c2cc(=O)c3ccc(C)cc3o2)cc1Cl | . | . | -5.6 | .
COC(=O)C=CC(=NNc1ccccc1)c1ccccc1 | . | . | 46.3 | 22.4µM*
Cn1c(C(=O)NCc2ccc3c(c2)OCO3)cc2sccc21 | . | . | -16.7 | .
Cc1ccc(C)c(OCCCCCn2ccnc2)c1 | 11.7µM* | 14.7µM* | -21.7 | ?
CC(C)OC(=O)OCOP(=O)(CO[C@H](C)Cn1cnc2c(N)ncnc21)OCOC(=O)OC(C)C | . | . | -17.3 | .
CCOc1ccc(CC(=O)Nc2c(C(=O)c3ccccc3)oc3ccc(OC)cc23)cc1OCC | . | . | -9.2 | .
Cc1ccc(NC(=O)c2cc(-c3cccs3)nc3ccccc23)nc1 | ? | ? | -37.0 | -25.9%
Cc1cccc(NC(=O)CSc2nc3ccccc3nc2N2CCCC2)c1 | 32.2% | ? | ? | ?
Cc1cc(F)ccc1S(=O)(=O)Nc1ccc2oc3c(c2c1)CC(C)CC3 (stereo unspecified) | . | . | -17.9 | .
CCN(CC)CCSc1nnc2c3ccccc3n(Cc3ccccc3)c2n1 | ? | 5.22µM* | ? | 11.2µM*
CCOc1ccc2nc(N(Cc3cccnc3)C(=O)c3ccco3)sc2c1 | . | . | -6.6 | .
Cc1ccc(S(=O)(=O)CCC(=O)N2CCN(c3ccc([N+](=O)[O-])cc3)CC2)cc1 | 16.6% | 16.7% | 0.0 | 12.6µM*
O=C(Cn1c(=O)c2ccccc2n(CC(=O)Nc2ccc(Cl)cc2)c1=O)NCCc1ccccc1 | . | . | -6.3 | .
O=C(C#Cc1ccccc1)c1ccco1 | -17.1% | -29.8% | -99.0* | ?
Cc1ccc(NS(=O)(=O)c2cc(NC(=O)c3ccc4c(c3)NC(=O)CS4)ccc2Cl)c(C)c1 | 7.38µM* | -19.0% | -94.4* | 10µM*
CN(C)CCNC(=O)C1CC(=O)N(c2ccc(F)c(Cl)c2)C1 (stereo unspecified) | 41.5% | . | 39.2 | ?
C[C@H]1COc2cc(N(C)CCO)ccc2S(=O)(=O)N1 | . | . | 37.0 | .
Cc1ccc(CCNC(=O)C2CCCN(S(=O)(=O)c3cccc4nsnc34)C2)cc1 (stereo unspecified) | 4.15µM* | . | 10.1 | 24.5%
